# Laboratory results taken from the supplement of paper PMC11555231.
# Molecular target: PADI4, Q9UM07
# Assay: log2 enrichment score relative to parent PADI4_3 peptide (binding to PADI4); higher = tighter binding than parent
# Conditions: CaCl2: 10 mM
# Method: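 Deep mutational scan of the cyclic peptide PADI4_3 (ClAc-D-Tyr1 initiator, thioether-cyclised to Cys12, C-terminal Gly plus HA tag, mRNA-displayed). Positions 2-11 were each randomised by NNK codons; Met was reprogrammed as N-methyl-alanine (MeA). One round of equilibrium panning against bead-immobilised human PADI4 (100 nM, 10 mM CaCl2, RT). Log2 enrichment (bound/input frequency) relative to the parent sequence (0 = parent), mean of three independent selections.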
# Sequence of PADI4, Q9UM07 (Q9UM07 whole entry): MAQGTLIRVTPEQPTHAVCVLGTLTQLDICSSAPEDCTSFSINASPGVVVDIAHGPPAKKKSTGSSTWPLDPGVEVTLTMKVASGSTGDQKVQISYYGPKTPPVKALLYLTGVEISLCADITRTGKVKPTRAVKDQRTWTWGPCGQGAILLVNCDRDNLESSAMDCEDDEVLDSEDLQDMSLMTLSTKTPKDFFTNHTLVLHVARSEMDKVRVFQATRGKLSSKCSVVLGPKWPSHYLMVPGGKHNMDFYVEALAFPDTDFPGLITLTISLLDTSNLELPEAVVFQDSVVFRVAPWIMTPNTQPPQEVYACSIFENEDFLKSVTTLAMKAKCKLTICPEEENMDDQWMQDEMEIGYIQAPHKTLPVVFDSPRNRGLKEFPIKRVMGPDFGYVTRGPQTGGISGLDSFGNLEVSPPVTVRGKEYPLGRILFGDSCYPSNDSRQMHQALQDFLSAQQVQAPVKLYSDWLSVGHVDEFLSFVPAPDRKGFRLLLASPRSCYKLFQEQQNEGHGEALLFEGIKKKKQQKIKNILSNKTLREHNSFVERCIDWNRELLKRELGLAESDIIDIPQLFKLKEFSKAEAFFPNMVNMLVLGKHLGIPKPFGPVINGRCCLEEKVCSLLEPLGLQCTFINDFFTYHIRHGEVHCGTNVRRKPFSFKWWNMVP
row,Binder,log2 enrichment score
1,YNDHHYRHPKYCG [PADI4_3_R2N R2N],-2.77
2,YRDHGYRHPKYCG [PADI4_3_H5G H5G],-3.73
3,YRDHQYRHPKYCG [PADI4_3_H5Q H5Q],-3.72
4,YRDHHYGHPKYCG [PADI4_3_R7G R7G],-2.58
5,YRDHHNRHPKYCG [PADI4_3_Y6N Y6N],-2.28
6,YRDHHYRHPQYCG [PADI4_3_K10Q K10Q],-1.09
7,YRDQHYRHPKYCG [PADI4_3_H4Q H4Q],-0.57
8,YRDHNYRHPKYCG [PADI4_3_H5N H5N],-3.38
9,YRDHHYRQPKYCG [PADI4_3_H8Q H8Q],-3.37
10,YRDGHYRHPKYCG [PADI4_3_H4G H4G],-3.75
11,YRDHHYRNPKYCG [PADI4_3_H8N H8N],-2.87
12,YRDHHYRHPKGCG [PADI4_3_Y11G Y11G],-4.17
13,YRDHHYRGPKYCG [PADI4_3_H8G H8G],-3.99
14,YRNHHYRHPKYCG [PADI4_3_D3N D3N],-2.8
15,YGDHHYRHPKYCG [PADI4_3_R2G R2G],-3.89
16,YRDHHYRHQKYCG [PADI4_3_P9Q P9Q],-1.71
17,YRDHHYRHPGYCG [PADI4_3_K10G K10G],-2.43
18,YRDHHYRHGKYCG [PADI4_3_P9G P9G],-2.45
19,YRDHHYRHPNYCG [PADI4_3_K10N K10N],-1.77
20,YRDNHYRHPKYCG [PADI4_3_H4N H4N],-2.71
21,YRDHHQRHPKYCG [PADI4_3_Y6Q Y6Q],-1.94
22,YQDHHYRHPKYCG [PADI4_3_R2Q R2Q],-1.6
23,YRQHHYRHPKYCG [PADI4_3_D3Q D3Q],-3.32
24,YRDHHYRHPKQCG [PADI4_3_Y11Q Y11Q],-4.43
25,YRDHHGRHPKYCG [PADI4_3_Y6G Y6G],-1.54
26,YRDHHYNHPKYCG [PADI4_3_R7N R7N],1.37
27,YRDHHYRHPKNCG [PADI4_3_Y11N Y11N],-3.81
28,YRDHHYRHNKYCG [PADI4_3_P9N P9N],-2.01
29,YRDHHYQHPKYCG [PADI4_3_R7Q R7Q],-0.31
30,YRGHHYRHPKYCG [PADI4_3_D3G D3G],-3.8
